# Screening data from PubChem.
# Rows were chosen to be rich in hits. Some 3.2% of all compounds tested hit in one or more screens of this group.
# FBA Mtb inh: Mtb fructose-bisphosphate aldolase inhibition; purified M. tuberculosis FBA, fluorescence read-out; 360,000 tested, 2.3% active; inhibition, % at 1 µM; AID 588726; in the data active = inhibition above about 27%;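 also: 0% = vehicle and 100% = reference inhibitor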
# TcdB GH inh: blocks C. difficile toxin B glycohydrolase activity. P18177. TcdB glycohydrolase enzymatic assay, plate reader. inhibition, % at 9.99 µM. 350,000 tested, 0.24% active; in the data active = inhibition above about 10%
# GDH-TPI inh: counter-screen for M. tuberculosis FBA inhibitors: GDH-TPI coupled enzymes | GDH-TPI coupled enzyme counterscreen, NADH absorbance | inhibition, % at 4.8 µM | 360,000 tested, 1.2% active | AID 588335; in the data active = inhibition above about 30%;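 also: 0% = DMSO wells and 100% = wells lacking the enzyme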
# Y pestis TopoI: blocks Yersinia pestis topoisomerase I activity | AID 504884 | 360,000 tested, 0.064% active | Y. pestis Topo-I cleavage product accumulation, plate reader | activity, % at 10 µM; in the data active = activity above about 50%, passing the limit was not always enough
# PrPC TRFRET: reduces human prion protein on the cell surface; P04156; cell surface PrPC, TR-FRET read-out; inhibition, % at 13.8 µM; 370,000 tested, 0.43% active; in the data active = inhibition above about 24%; also: 0% = median of the test wells and 100% = reference compound wells
# An asterisk follows results filed as active; nt = no result shown; + = active, no number.
SMILES,FBA Mtb inh,TcdB GH inh,GDH-TPI inh,Y pestis TopoI,PrPC TRFRET
FC(F)(F)c1nc2nc(Cl)c(Cl)nc2[nH]1,5.0,2.4,26.2,-0.5,-7.3
Clc1nc2sccn2c1/C=N/n1cnc2ccccc21,-0.4,0.9,46.9*,2.4,-1.9
Cc1c(-c2c(C#N)c(N)nc3c2CCCCCC3)cnn1C,+,nt,14.9,9.3,-1.5
Cc1ccc(S(=O)(=O)Nc2ccc(Nc3nccn4c(-c5ccc6ccccc6c5)cnc34)cc2)cc1,11.3,7.0,31.9*,13.7,2.9
COCCCn1cnc2c(c1=O)c1nc3ccccc3nc1n2-c1ccccc1,6.5,nt,6.9,8.9,-23.1
CO[C@@H]1CN(C)C(=O)c2ccc(NC(=O)Nc3ccccc3F)cc2OC[C@H](C)NC[C@@H]1C,nt,-0.6,nt,nt,nt
O=C(NC1CC1)c1cc2ccccc2o1,3.3,-0.7,-3.9,-11.1,7.1
C(=N\n1cnnc1)/c1cn(Cc2ccccc2)c2ccccc12,-2.5,nt,31.5*,26.4,6.8
O=C(/C(=C\c1ccccc1)c1nc2ccccc2[nH]1)c1ccc(Cl)cc1,0.9,nt,10.9,-5.8,5.7
O=C(Nc1nc2ccccc2s1)c1cccc(N2C(=O)CCC2=O)c1,-1.1,-0.5,11.6,3.0,8.4
CO[C@H](CN(C)C(=O)c1cnccn1)[C@@H](C)CN([C@H](C)CO)S(=O)(=O)c1ccccc1,nt,-0.1,nt,nt,nt
O=C1N/C(=N\S(=O)(=O)Cc2ccccc2)S/C1=C/c1cc([N+](=O)[O-])ccc1O,-34.0,-2.0,39.2*,-2.4,-14.0
O=C(O)c1ccc2c3c(cccc13)C(=O)N(c1ccccc1)C2=O,0.6,1.8,15.7,5.6,-42.0
O=C(/C=C/c1ccco1)NC(=S)NNC(=O)c1ccco1,1.0,0.0,43.4*,-3.8,-10.5
COCCCn1c(=NC(=O)c2ccncc2)c(C#N)cc2c(=O)n3cccc(C)c3nc21,+,nt,7.0,-2.6,-12.0
COc1cc2c3c(cccc3c1)C(=O)N(CCN1CCCC1)C2=O,146.6*,0.6,15.9,-24.2,-25.8
COc1cccc(N2CCN(C(=O)c3cc4c(s3)-c3ccccc3OC4)CC2)c1,4.6,0.6,8.7,7.0,5.8
COc1cc(/C=N/NC(=O)c2cnccn2)cc(OC)c1OC,-1.0,0.5,32.2*,-3.1,-7.6
COc1ccc(-c2cnc3c(c2)C(=O)N([C@H](C)CO)C[C@H](C)[C@H](CN(C)C(=O)C2CCC2)O3)cc1,nt,-1.1,nt,nt,nt
CC(C)NC(=O)NC(=O)COC(=O)/C=C/c1ccc2c(c1)OCO2,8.9,-0.7,7.2,1.3,-1.5
CCCc1cn(CC[C@@H]2CC[C@@H](NC(=O)C3CCC3)[C@H](CO)O2)nn1,nt,0.1,nt,nt,nt
Cc1ccc(/C=N/NC(=O)c2nnn(-c3nonc3N)c2C(C)C)o1,-0.4,-1.5,44.4*,0.4,-5.5
N#C/C(=N\Nc1ccc(Cl)cc1)C(=O)c1ccccc1,-18.2,nt,31.1*,-9.3,7.2
COc1ccc(CNC(=O)C[C@H]2CC[C@@H]3[C@@H](COc4ccc(NC(=O)C5CC5)cc4C(=O)N3C)O2)cc1,nt,0.8,nt,nt,nt
COc1ccc(CNC(=O)c2cc3c(s2)CN(Cc2ccccc2)C3)cc1,4.7,10.3*,0.0,-4.2,1.2
SMILES,FBA Mtb inh,TcdB GH inh,GDH-TPI inh,Y pestis TopoI,PrPC TRFRET
N#C/C(=C(/O)c1cccs1)c1nc2ccccc2[nH]1,14.0,-0.3,39.1*,-11.4,0.2
CCOc1cc(C2Nc3ccccc3NC3=C2C(=O)CC(C)(C)C3)ccc1OC(C)=O (stereo unspecified),-0.3,0.8,43.4*,-0.3,-0.8
COc1ccc(CN(C)Cc2cc(=O)oc3cc(C)c(C(C)C)cc23)cc1OC,-3.0,-0.1,7.5,23.2,2.2
CC(/C=N/NC(=O)Cc1cccn1C)=C\c1ccco1,-1.7,nt,39.6*,-1.5,-2.2
Cc1cc(=O)n2ccccc2c1C#N,+,nt,24.9,2.5,-17.4
Cc1ccc(-c2c(C(=O)N/N=C/c3ccco3)nnn2-c2nonc2N)cc1,-1.7,-0.2,23.7,-5.4,0.9
COc1ccc(OC)c(C=Nc2ccccc2-c2nc3ccccc3[nH]2)c1,+,2.6,16.9,5.8,1.9
C[C@H]1CCCCO[C@@H](CN(C)S(=O)(=O)c2ccc(F)cc2)[C@@H](C)CN([C@@H](C)CO)C(=O)c2cc(NS(=O)(=O)c3ccc(Cl)cc3)ccc2O1,nt,0.4,nt,nt,nt
O=C(OCC(=O)N1CCCc2ccccc21)c1ccc(C(F)(F)F)cc1,4.5,10.6*,17.3,5.1,-0.5
CCN(CC)c1ccc(N=Cc2c(O)n(-c3ccccc3)c(=O)[nH]c2=O)cc1,-5.4,-1.8,11.0,8.3,-1.4
C[C@@H]1CN([C@@H](C)CO)C(=O)c2cc(C3=CCCC3)cnc2O[C@H]1CN(C)C(=O)CN(C)C,nt,0.5,nt,nt,nt
COc1ccc(N2CCN(C(=O)c3ccc4[nH]c(C)c(C)c4c3)CC2)cc1,0.6,1.9,-0.5,7.1,-8.6
O=C(c1ccco1)N1CCN(C(=O)c2cc(-c3ccccc3)nc3ccccc23)CC1,-0.7,nt,4.9,13.6,-4.0
COc1cc(OC)c(-c2sc(Nc3ccccc3)n[n+]2-c2ccc(F)cc2)cc1OC,9.1,-3.9,38.0*,-1.5,-2.4
O=C(NCc1ccccc1)[C@@H]1CCCN1C(=O)[C@@H]1CCCN1C(=O)c1cccs1,nt,11.5*,nt,nt,-6.3
CO[C@H]1CN(C)C(=O)c2ccc(NC(=O)CC(F)(F)F)cc2OC[C@@H](C)N(S(=O)(=O)c2cn(C)cn2)C[C@@H]1C,nt,-1.0,nt,nt,nt
C=CCN1C=CC(=O)[C@@H](OC(=O)Nc2ccc(Br)cc2)[C@H]1c1ccccc1Br,3.7,-0.1,33.3*,-4.4,4.3
C[C@@H]1CCCCO[C@H](CN(C)C(=O)Nc2cccc3ccccc23)[C@@H](C)CN([C@@H](C)CO)C(=O)c2cc(NC(=O)c3ccccc3)ccc2O1,nt,-1.1,nt,nt,nt
CNC(=O)N(O)C1N(/N=C/c2ccccc2OC)C(=S)SC1(C)C (stereo unspecified),4.4,0.2,22.8,-3.3,-7.7
COc1ccc(OC)c(CC(=O)NC(c2ccccc2)c2ccccc2)c1,0.9,1.6,2.3,25.3,-0.1
CCCOc1cccc(C(=O)Nc2cccc(NC(=O)c3ccco3)c2)c1,-1.9,nt,6.1,-8.7,-0.6
CCc1csc(N2[C@H](C#N)[C@H](c3ccc(C4=CCCC4)cc3)[C@H]2CO)n1,nt,-1.5,nt,nt,nt
COc1ccc(-c2cc(C(F)(F)F)n3nc(C(=O)N4CCOCC4)nc3n2)cc1,0.1,nt,43.7*,-8.2,-33.5
O=C(N/N=C/c1cc2ccccc2nc1Cl)c1ccncc1,-1.8,0.7,11.7,-22.4,-0.9
COc1cc2c(cc1O)CC[n+]1cc3c(OC)c(OC)ccc3cc1-2,-4.2,13.5*,32.8*,-8.1,-48.1
CN1C(=O)c2cc(NC(=O)c3cccc(F)c3)ccc2OC[C@@H]2O[C@H](CC(=O)NCC3CC3)CC[C@H]21,nt,-0.3,nt,nt,nt
Cc1cc2nc(-c3ccc[nH]c3=O)[nH]c2cc1C,+,1.5,26.3,12.3,-14.4
C(=N\Nc1ncnc2sc3c(c12)CCC3)/c1cccs1,3.0,nt,33.3*,4.7,23.7
